These results are taken from PubChem BioAssay AID2283162 (EPA ToxCast).

As usually defined, the AC50 is the midpoint of the concentration-response curve, whichever way the signal moves.

Results filed as inconclusive are left out. Calls of active or inactive are those of the source. How the source made its calls: active means hit-call score of the fitted dose curve at least 0.9, where 1 is the maximum; inconclusive means response in the unintended direction; inactive means score below 0.9.

The assay deals with human Insulin-like Growth Factor 1 Receptor (IGF1R), IGF1R (gene 3480) (UniProt P08069). The experiment in a line: NVS_ENZ_hIGF1R: NovaScreen (NVS) Enzymatic Assay for human Insulin-like Growth Factor 1 Receptor (IGF1R). The protocol: NVS_ENZ_hIGF1R is a biochemical, single-readout assay that uses extracted gene-proteins in a cell-free assay. Measurements were taken 1 hour after chemical dosing in a 384-well plate.NVS_ENZ_hIGF1R is one of one assay component(s) measured or calculated from the NVS_ENZ_hIGF1R assay. It is designed to make measurements of enzyme activity, a form of enzyme reporter, as detected with fluorescence intensity signals by Fluorescence and electrophoretic mobility shift technology.Data from the assay component NVS_ENZ_hIGF1R was analyzed into 1 assay endpoint. This assay endpoint, NVS_ENZ_hIGF1R, was analyzed in the positive analysis fitting direction relative to DMSO as the negative control and baseline of activity. Using a type of enzyme reporter, loss-of-signal activity can be used to understand changes in the enzymatic activity as they relate to the gene IGF1R. Furthermore, this assay endpoint can be referred to as a primary readout, because this assay has produced multiple assay endpoints where this one serves a enzymatic activity function. To generalize the intended target to other relatable targets, this assay endpoint is annotated to the kinase intended target family, where the subfamily is receptor tyrosine kinase.
Sequence of human Insulin-like Growth Factor 1 Receptor (IGF1R), IGF1R (gene 3480) (P08069 whole entry, looked up): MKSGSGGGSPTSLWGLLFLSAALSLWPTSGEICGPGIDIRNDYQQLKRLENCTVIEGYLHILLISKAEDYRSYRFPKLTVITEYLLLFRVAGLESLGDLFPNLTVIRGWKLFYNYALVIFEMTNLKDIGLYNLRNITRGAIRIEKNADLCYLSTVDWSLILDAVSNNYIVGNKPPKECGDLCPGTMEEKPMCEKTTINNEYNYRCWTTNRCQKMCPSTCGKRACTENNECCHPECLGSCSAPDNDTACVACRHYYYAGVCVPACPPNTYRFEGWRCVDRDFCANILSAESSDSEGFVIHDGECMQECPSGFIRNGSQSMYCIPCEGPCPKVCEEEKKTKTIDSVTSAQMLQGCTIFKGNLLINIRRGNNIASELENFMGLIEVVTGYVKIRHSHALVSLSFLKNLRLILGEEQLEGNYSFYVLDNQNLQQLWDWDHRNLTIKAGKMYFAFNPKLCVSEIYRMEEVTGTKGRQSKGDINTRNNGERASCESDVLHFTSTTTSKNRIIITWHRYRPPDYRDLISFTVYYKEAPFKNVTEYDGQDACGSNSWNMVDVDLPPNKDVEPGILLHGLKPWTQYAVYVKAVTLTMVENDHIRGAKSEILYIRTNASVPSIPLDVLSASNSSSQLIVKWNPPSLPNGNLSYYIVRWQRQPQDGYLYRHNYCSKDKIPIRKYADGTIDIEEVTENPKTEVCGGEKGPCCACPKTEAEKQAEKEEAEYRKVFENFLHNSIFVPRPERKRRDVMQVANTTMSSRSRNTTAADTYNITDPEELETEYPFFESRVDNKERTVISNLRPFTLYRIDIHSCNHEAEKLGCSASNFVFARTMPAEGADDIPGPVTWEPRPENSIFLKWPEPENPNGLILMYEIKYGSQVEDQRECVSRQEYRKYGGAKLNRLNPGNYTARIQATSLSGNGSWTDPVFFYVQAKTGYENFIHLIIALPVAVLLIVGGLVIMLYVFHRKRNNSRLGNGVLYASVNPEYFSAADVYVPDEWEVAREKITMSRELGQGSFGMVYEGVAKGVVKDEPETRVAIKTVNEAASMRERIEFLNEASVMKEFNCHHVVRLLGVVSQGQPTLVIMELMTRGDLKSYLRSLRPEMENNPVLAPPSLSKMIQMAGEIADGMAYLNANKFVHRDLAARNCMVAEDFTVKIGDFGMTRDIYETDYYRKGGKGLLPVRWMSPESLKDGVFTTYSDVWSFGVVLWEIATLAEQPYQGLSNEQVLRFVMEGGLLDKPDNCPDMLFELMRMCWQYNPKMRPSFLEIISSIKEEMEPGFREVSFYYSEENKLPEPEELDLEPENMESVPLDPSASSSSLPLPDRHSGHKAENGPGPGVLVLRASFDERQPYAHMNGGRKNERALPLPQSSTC
Binding assays used specific radioligands (tritiated, iodinated) with non-radioactive competitive displacement ligands in agonist or antagonist protocols (as indicated) and various reference compounds and inhibitors to titrate specific binding to receptors and transporters. Most enzyme assays (CYPs, kinases, phosphatases, proteases, HDACs) used recombinant protein and specific substrates (fluorescence mostly, some colorimetric and radioactive) and inhibitors, followed by a biochemical separation of substrate and product. All assays for the biochemical HTS were initially run in duplicate at a single concentration (10 uM for CYP450 assays and 25 uM for all others). Assay-chemical combinations meeting a pre-defined threshold (e.g., 30% inhibition and other criteria defined below) were then run in singleton concentration-response format with maximum concentration of 20 uM for CYPs and 50 uM for all others. Each assay was run with positive and negative controls, and concurrent controls on every plate. The follow-up (secondary) screen tested active chemical-pairs in concentration series, as well as a few additional assays not tested in the primary screen, some selected negative inactives, and several cases re-run in the concentration series for confirmatory purposes.
Take `CN(C)[C@@H]1C(=O)C(C(N)=O)=C(O)[C@@]2(O)C(=O)C3=C(O)c4c(O)cccc4[C@@](C)(O)[C@H]3[C@H](O)[C@@H]12`: the AC50 was 39.4 µM (active).

With `CCC1(c2ccccc2)C(=O)N=C(O)NC1=O` (stereo unspecified), the call was inactive.

As for `O=C(N[C@H]1CN2CCC1CC2)c1ccc2c(c1)OCCO2`, the outcome was inactive.

Turning to `CC(C)(C)c1cc(O)ccc1O`, the result was inactive.

With `Clc1cccc(Cl)c1`, the result was inactive.

As to `CC(C)C(=O)OCC(C)(C)C(OC(=O)C(C)C)C(C)C` (stereo unspecified), the outcome was inactive.
